Assay results published in the supplement of paper PMC6555819.

Columns and labels:
Assay in all cases: PBM binding z-score (relative to random genomic background probes); higher = stronger binding; sequences stand for … in GC…GCGATTGACAGCGTAGAATGAAGG
[1] = system: FXR:RXRa (NR concentration 270 nM, RXRa partner concentration 90 nM)
Summary of the method: (§1)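 Probes were double-stranded and carried 34-nt variable regions with direct-repeat seeds, single-nucleotide variants, half-site ablations and random human genomic background sequences, printed on custom Agilent 4×180K protein-binding microarrays. Arrays were incubated 1 h with ligand-free nuclear receptor dimers in PBS pH 7.4, 2% milk, 0.02% Triton X-100, 1 mM DTT, 0.2 mg/mL BSA and 0.4 mg/ml salmon testes DNA. Antibodies against each partner (one per run) detected binding, and scanned fluorescence was regression-normalized. Binding z-scores use the random background probes as reference.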

[2] = system: LXRa:RXRa (NR concentration 270 nM, RXRa partner concentration 90 nM)
Summary of the method: as §1

[3] = system: LXRa homodimer (NR concentration 270 nM)
Summary of the method: as §1

[4] = system: LXRb:RXRa (NR concentration 270 nM, RXRa partner concentration 90 nM)
Summary of the method: as §1

[5] = system: LXRb homodimer (NR concentration 270 nM)
Summary of the method: as §1

[6] = system: PPARa:RXRa (NR concentration 270 nM, RXRa partner concentration 90 nM)
Summary of the method: as §1

[7] = system: PPARg:RXRa (NR concentration 180 nM, RXRa partner concentration 90 nM)
Summary of the method: as §1

[8] = system: PPARg:RXRa 270nM:90nM, anti-RXR (NR concentration 270 nM, RXRa partner concentration 90 nM)
Summary of the method: as §1

[9] = system: PPARg:RXRa 30nM:10nM, anti-RXR (NR concentration 30 nM, RXRa partner concentration 10 nM)
Summary of the method: as §1

[10] = system: PPARg:RXRa 90nM:30nM, anti-RXR (NR concentration 90 nM, RXRa partner concentration 30 nM)
Summary of the method: as §1

Row | Sequence | PBM binding z-score [1] | PBM binding z-score [2] | PBM binding z-score [3] | PBM binding z-score [4] | PBM binding z-score [5] | PBM binding z-score [6] | PBM binding z-score [7] | PBM binding z-score [8] | PBM binding z-score [9] | PBM binding z-score [10]
1 | ACTTACGGGTCAACGAGCTTATAGCACGCGTATA | 6.23 | 3.9 | 0.0459 | 3.55 | 0.744 | 5.49 | 4.76 | 5.05 | 1.71 | 3.6
2 | TCTAGTAGTTGAAGGGCAACCGACGAGTCCGTTT | 0.63 | 0.618 | -0.0916 | 0.268 | -0.134 | 0.455 | -0.018 | 1.65 | 2.83 | 2.22
3 | GCCACTGGGGCAAAGCAGGTTACCATAAGGTTGG | 0.159 | 0.154 | -0.633 | -0.0213 | -0.866 | 1.67 | 2.09 | 2.57 | 0.133 | 1.47
4 | ATACCAAGGTGACCGTGAGGTCGTTGATACTAAC | 3.38 | 2.05 | 0.765 | 2.02 | -0.023 | 2.4 | 1.44 | 1.39 | 0.228 | 0.726
5 | TCTCGGAGGACACGAAGGTCAGAGATTTCCAGAG | 1.38 | 0.932 | 0.277 | 1.25 | -0.387 | 1.83 | 0.75 | 1.93 | 2.37 | 2.23
6 | AGAATGAGGTTCTTAAGATCAGGGAATTGCGGTC | -0.335 | -0.575 | -0.571 | -0.551 | -0.54 | -0.0387 | 0.197 | -0.0485 | -0.306 | 0.0331
7 | GGTAGCAGGCCATTTGGGTCACTCAATGACGGGC | 0.428 | 0.0822 | -0.186 | 0.118 | -0.593 | 1.49 | 0.828 | 0.694 | -0.356 | 0.275
8 | TCGAGTAGGATAGGGGCATTCAGAATGGCGTCGA | 0.0392 | -0.388 | -0.671 | 0.283 | -0.491 | 0.262 | 0.0969 | 0.573 | 0.884 | 0.812
9 | TCGAGTAGGTTAGGGGTATTCAGAATGGCGTCGA | 0.347 | 0.298 | -0.105 | 1.01 | -0.0483 | 1.66 | 2.37 | 3.55 | 2.28 | 2.99
10 | CGAACTAGGTCAAGAACAGTGAATCTCCGCACGC | 2.92 | 1.9 | 0.155 | 1.35 | 0.0467 | 4.39 | 6.53 | 6.17 | 2.93 | 5.49
11 | CCCACTGGGGCATAAGGTTACCATAAGCCAGCCC | 0.325 | 1.44 | -0.234 | 0.476 | -1.1 | 2.36 | 3.91 | 4.26 | 1.73 | 3.6
12 | TCTGCTACGTCAGTTGGTCAGCTAACGAGCTGCC | -1.7 | -0.859 | -1.04 | -1.12 | -0.14 | -0.303 | -0.674 | 0.0272 | 1.01 | 0.437
13 | GCTAGTTGGTCAGTAAAAGGTTACACACCGGTCG | 0.754 | 1.32 | 0.582 | 1.27 | -0.0752 | 1.85 | 0.972 | 2.31 | 0.546 | 1.46
14 | AGAACGAGGGCAATGAGTTGATATCACGGGTGGC | 0.383 | 0.334 | -0.363 | -0.00546 | -0.245 | 1.52 | 1.86 | 1.07 | 0.219 | 0.833
15 | GCTTGTAGATCAACGTTAAGAAAGACTAAGCTAA | -0.519 | -0.395 | -0.371 | -0.448 | -0.769 | -0.124 | 0.13 | -0.0429 | -0.364 | -0.214
16 | ATATGTAGGCTATCGGGTCATTCAGTTTGCGCAT | 1.71 | 1.58 | 0.22 | 1.95 | 0.313 | 3.69 | 4.12 | 3.83 | 1.92 | 3.21
17 | TCATATGGGTAAAAGGTGAAAGTCGGTGTGGTAA | 1.33 | 1.38 | -0.164 | 1.62 | -0.571 | 4.91 | 8.23 | 7.44 | 7.67 | 8.21
18 | TCTTGTAGATCAAAAGAGGTTAAGAAAGTGCGCT | 0.748 | 3.35 | -0.0772 | 1.66 | -0.239 | 1.89 | -0.0297 | 1.59 | 2.62 | 2.16
19 | GTACCAAGGTGACTAGGTCGTTGATGAGTAGGCG | 0.348 | 0.174 | -0.398 | -0.125 | -1.01 | 1.59 | 1.89 | 1.69 | 0.141 | 0.756
20 | ACAGACAAGTGAGTGAAGGTAACTCAGCTGGACG | -0.054 | -0.258 | -0.475 | -0.57 | -0.342 | -0.314 | 0.674 | -0.0179 | -0.202 | -0.0069
21 | CCTCGGAGGACAGAAGTTCAGAGCTGTCCGCTTT | -0.0968 | 0.116 | -0.259 | -0.479 | -0.948 | -0.198 | -0.643 | -0.616 | -1.24 | -0.788
22 | GCTGCTAGGTCAGGTTGGTCAGCGAACGGGTACG | 1.22 | 0.707 | -0.269 | 0.492 | -0.499 | 1.3 | 0.347 | 0.793 | -0.213 | 0.414
23 | CAAACTACGTCAAAGGTCAAAGTCGAGCCAACCA | 5.96 | 6.21 | 4.83 | 5.68 | 2.75 | 6.18 | 8.64 | 7.97 | 6.79 | 8.59
24 | TCAGCTAGGTCAACGATGGTCAGCTAATCTGCTA | 3.13 | 2.34 | -0.215 | 1.41 | -0.491 | 3.2 | 2.64 | 2.95 | 2.5 | 2.66
